Screening results from PubChem BioAssay.
The list is not random: actives were taken first. Their share in the collection is about 3%.
Tau fibril FP: blocks human tau fibril formation measured by polarization | 0.39% of 280,000 active | AID 1468 | Potency, µM (top dose mostly 57.7 µM), without a hit: at the top dose activity, negative = inhibition, usual class: inhibitors | P10636 | K18 P301L tau heparin fibrillization, Alexa594 FP, 6 h; also: nearly all actives have a fitted effect of over 55% in size
Target sequence (P10636 561-689 P618L limits assumed): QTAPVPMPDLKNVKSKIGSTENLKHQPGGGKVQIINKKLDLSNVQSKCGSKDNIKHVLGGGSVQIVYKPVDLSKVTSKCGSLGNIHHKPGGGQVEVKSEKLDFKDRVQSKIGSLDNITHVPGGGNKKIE
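FP of Alexa 594-tau after heparin (20 uM) induction. Substrate: human K18 P301L, 15 uM unlabeled, 0.24 uM labeled. Buffer 100 mM sodium acetate pH 7. 6 hr, 37 C.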
Tau fibril ThT: tau fibrillization inhibition (ThT binding) | P10636 | 2.1% of 270,000 active | Potency, µM (series often up to 57.4 µM), inactives show top-dose activity, negative = inhibition, most hits filed as inhibitors | recombinant tau K18 P301L, heparin-induced fibrillization, ThT fluorescence; also: nearly all actives have a fitted effect of over 55% in size
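In this qHTS, human K18 P301L tau is incubated with compound and heparin for 6 hr at 37 C, and Thioflavin T fluorescence then reports fibril load.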
TRb SRC2 PPI: disrupts binding of human TR beta to SRC2; TRbeta-SRC2 peptide binding, fluorescence polarization; receptor liganded with 1 µM T3; 0.065% of 280,000 active; AID 1469; Potency, µM (series often up to 106 µM), for the others: top-dose activity change, negative = inhibition, hits mostly inhibitors; P10828;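 also: plate controls were bound peptide for no effect and peptide without receptor for full effect; nearly all actives have a fitted effect of over 50% in size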
Target sequence (P10828 whole entry, looked up): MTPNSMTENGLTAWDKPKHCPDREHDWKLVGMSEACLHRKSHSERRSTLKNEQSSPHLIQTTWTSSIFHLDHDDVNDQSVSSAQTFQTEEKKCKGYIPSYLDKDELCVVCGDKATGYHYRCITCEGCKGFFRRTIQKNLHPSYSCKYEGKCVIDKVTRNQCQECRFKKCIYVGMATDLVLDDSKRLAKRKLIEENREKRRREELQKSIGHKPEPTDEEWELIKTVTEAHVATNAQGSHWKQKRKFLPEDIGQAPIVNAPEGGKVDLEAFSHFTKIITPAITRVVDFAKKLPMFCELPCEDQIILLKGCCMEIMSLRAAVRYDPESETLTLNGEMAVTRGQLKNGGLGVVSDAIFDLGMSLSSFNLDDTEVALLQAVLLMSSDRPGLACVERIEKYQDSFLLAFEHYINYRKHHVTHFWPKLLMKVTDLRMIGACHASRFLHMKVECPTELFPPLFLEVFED
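Each compound concentration gave % activity, normalized to unbound and bound Texas Red SRC2 controls, from polarization read after 5 hr ambient incubation with T3-loaded human TRb LBD.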
Tau fluor cs: counter-screen for tau fibril formation inhibitors; 0.93% of 280,000 active; AID 1463; Potency, µM (doses to about 57.7 µM), for inactives: at the highest dose activity change, negative = decrease; tau K18 P301L Alexa594 fluorescence, heparin fibrillization; also: nearly all actives have a fitted effect of over 55% in size
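Human tau K18 P301L (15 uM unlabeled, 0.24 uM Alexa 594-labeled) in 100 mM sodium acetate pH 7 with 20 uM heparin, 6 hr at 37 C. ThT 30 uM added, 1 hr ambient; Alexa 594 FP and total fluorescence read at 555/632 nm.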
TR SRC2 fluor cs: Texas Red fluorescence interference in TRb-SRC2 counter-screen; TRb/SRC2 Texas Red total fluorescence interference; Potency, µM (highest dose often 106 µM), for inactives: at the top dose fluorescence change, negative = quenching; 0.29% of 280,000 active; AID 1479; active = well fitted curve in either direction with a large enough effect; inconclusive = small, poorly fitted or top-dose-only effect
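Human TRb ligand-binding domain at 0.6 uM with 20 nM Texas Red SRC2 peptide in Tris buffer containing 1 uM T3 and 5% DMSO, incubated with compound 5 h at ambient temperature. Total fluorescence (555/632 nm) calculated as parallel + 2 × perpendicular.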
The depositor's hits bear a star; ? = inconclusive; nt = no result given; [ ] = dose if it differs, or a comment. Unless noted, calls follow the shape of the dose curve; as a rule, active = well fitted curve in the direction sought with a large enough effect; inconclusive = small, poorly fitted or top-dose-only effect, or another doubt; inactive = no such curve, though single readings can be large; an effect the other way counts as inactive or inconclusive. Unless noted, % is scaled to controls: 0 for no effect and ±100 for the full control effect; potency is read from the fitted curve at half-maximal effect.

SMILES	Tau fibril FP	Tau fibril ThT	TRb SRC2 PPI	Tau fluor cs	TR SRC2 fluor cs
CCOC(=O)c1c(N)sc2c1CCN(Cc1ccccc1)C2	?	?	12%	-21%	3%
CCN(c1ccccc1C)S(=O)(=O)c1nnc(NC(=O)c2ccccc2C)s1	?	?	-2%	?	7%
O=C(CSc1nc(=O)[nH]c2c1CCCC2)Nc1ccc(Cl)c(Cl)c1	?	4%	-1%	-15%	-2%
CCOC(=O)c1cnc2ccc(C(=O)OC)cc2c1Nc1ccc(N2CCOCC2)cc1	-1%	14µM*	5%	?	-1%
COc1ccc(/C=N/Nc2ncc(-c3ccccc3)cn2)c(OC)c1	-4%	?	1%	-19%	-4%
COc1ccc(Cl)cc1NC(=O)CCC(=O)N1CCOc2ccccc21	?	10%	0%	8%	1%
Cc1cc(C)cc(NS(=O)(=O)c2ccc3[nH]cc(C(=O)NC4CCCCC4)c(=O)c3c2)c1	7.9µM*	?	0%	?	-1%
CC1CCCN(c2ccc(C(=O)Nc3ccc4c(c3)OCO4)cc2[N+](=O)[O-])C1 (stereo not given)	5%	7.1µM*	11%	?	-1%
CSc1ccc(Cl)cc1	nt	nt	9%[201 µM]	nt	-6%[201 µM]
CC(=O)c1cccc(N=Nc2c(C)[nH]c3ccccc23)c1	-10%	10µM*	0%	14µM*[quencher]	-2%
Nc1nonc1C(=O)NCCN=Cc1cc(Cc2ccccc2)cc(Br)c1O	?	28µM*	10%	?	-7%
Cc1ccc(N2CCN(C(=O)c3c4c(nc5ccccc35)C(=O)N(C3CCCCC3)C4)CC2)c(C)c1	-3%	?	-1%	-10%	-1%
CSc1ccc(CCNC(=O)c2ccc(-n3c(C)cc4c3CCCC4)cc2)cc1	-15%	?	-2%	-14%	4%
CCc1ccc(NC(=O)N(Cc2ccc(C)cc2)Cc2cccn2-c2nnc(N3CCCC3=O)s2)cc1	-6%	-10%	10%	-18%	-8%
Cn1nc(-c2ccccc2F)c2cc(C(=O)Nc3ccc4c(c3)OCCO4)sc21	?	?	4%	7.9µM*[quencher]	-3%
CS(=O)(=O)N(CC(=O)NCC1CCCO1)c1cc(Cl)cc(Cl)c1 (stereo not given)	4%	-3%	-6%	-2%	-1%
CC1CCCN(c2nc3c(-c4ccc(Cl)cc4)nnn3c3ccccc23)C1 (stereo not given)	0%	-9%	-7%	-12%	-1%
C=C(C)C1CC=C(C)C(OC(C)=O)C1 (stereo not given)	nt	nt	3%	nt	0%
O=C1NC(=Nc2ccc3ccccc3c2)S/C1=C/c1ccco1	?	14µM*	11%	?	-14%
CCc1ccc(/C=C(/C#N)C(N)=S)s1	2%	?	-3%	?	0%
O=C(Nc1cc(Sc2ccccn2)cc([N+](=O)[O-])c1)c1cccc(F)c1	4%	4%	1%	7%	-2%
CCOc1ccc2oc(=O)cc(CN3CCN(c4ccc(Cl)cc4)CC3)c2c1	0%	4%	2%	-16%	-1%
Cc1ccc(/C=C/c2onc(C)c2S(=O)(=O)N2CCC(C(=O)N(CCC(C)C)Cc3ccco3)CC2)cc1	-2%	-2%	2%	-2%	-2%
Cc1nc(NC(=O)c2ccccc2)sc1-c1csc(Nc2cccc(Cl)c2)n1	?	7.9µM*	-12%	11µM*[quencher]	-4%
CC1CCCN(S(=O)(=O)c2ccc(NC(=O)Cn3nnc(-c4ccccc4F)n3)cc2)C1 (stereo not given)	20µM*	8%	4%	?	2%
SMILES	Tau fibril FP	Tau fibril ThT	TRb SRC2 PPI	Tau fluor cs	TR SRC2 fluor cs
COc1cc(C(=O)N2CCN(CCc3ccccn3)CC2)cc(OC)c1OC	4%	8%	4%	7%	4%
COc1ccc(-c2noc(N3CCC(C(=O)N4CCN(c5ccccc5F)CC4)CC3)n2)cc1	?	?	?	-10%	56µM*[quencher]
Cn1c(/C=C(\C#N)C(N)=S)ccc1-c1ccc(Br)cc1	4%	1µM*	0%	-28%	-1%
O/C(=C\c1ccc2ccccc2n1)c1ccc(O)cc1O	0%	1.8µM*	0%	?	-3%
COc1ccc(/C=C/C(=O)NC(=S)Nc2ccc(N3CCN(C(C)=O)CC3)cc2)cc1	0%	?	1%	-15%	-1%
N#Cc1cccc(NC(=O)CCNS(=O)(=O)c2ccc3c(c2)CCN3C(=O)C2CC2)c1	-1%	-5%	-6%	-13%	-2%
COc1ccc(/C=N/Nc2nc3ccccc3s2)cc1O	9%	13µM*	4%	13µM*[quencher]	-10%
Cc1cc(=O)n2nc(N3CCC(C(=O)Nc4c(C)cccc4C)CC3)sc2n1	9%	-17%	3%	4%	-1%
Cc1cc(C)n2[nH]c(=O)c(N=Nc3ccccc3)c2n1	4%	?	-10%	1%	-15%
COc1cccc(Cn2c(=O)n(-c3cccc(Cl)c3)c(=O)c3c4c(sc32)CN(C(C)=O)CC4)c1	9%	-10%	3%	-4%	6%
COc1cc(/C=N/NC(=O)c2sc3ccccc3c2Cl)ccc1OC(=O)c1ccc([N+](=O)[O-])cc1	3%	1.3µM*	1%	?	0%
Cc1ccc2occ(/C=N/NC(N)=S)c(=O)c2c1	-8%	1%	-13%	-4%	0.35µM*[quencher]
Cc1ccccc1OCCSc1nc2ccc(NC(=O)c3cccs3)cc2s1	10µM*	14%	5%	?	9%
Cc1c(O)ccc(/C(Cc2ccc3ccccc3n2)=N\O)c1O	3%	-12%	12%	-23%	0%
COc1cccc(NC(=O)Cc2ccccc2)c1	3%	-13%	0%	-6%	-6%
Oc1c(C=C2N=c3ccccc3=N2)sc(=S)n1C1CCCC1	1%	4%	-1%	2%	?
Cc1ccc(N2C(=O)CS/C2=C(\C(Cl)=C(Cl)Cl)[N+](=O)[O-])cc1	?	25µM*	23%	?	7%
CCc1ccc2occ(CC(=O)Nc3c(C(=O)Nc4ccc(C)cc4)oc4ccccc34)c2c1	?	1%	-24%[53 µM]	-26%	1122µM*[quencher]
Cc1ccc(Cl)cc1Nc1nc(-c2sc(NC(=O)c3ccco3)nc2C)cs1	-1%	?	0%	?	7%
COc1cc(O)c(CC=C(C)C)c(O)c1C(=O)CCc1ccc(O)cc1	16µM*	-3%	4%	?	-2%
COC(=O)[C@@H]1CCCN1C(=O)[C@@H](C)CO	-4%[11.6 µM]	3%[11.5 µM]	-2%[11.2 µM]	-2%[11.6 µM]	-2%[11.2 µM]
O=C1C2C(c3ccccc3)CC=CC2C(c2ccc3ccccc3c2)N1Cc1ccccc1 (stereo not given)	nt	nt	-1%	nt	-1%
